Test results as given in PubChem BioAssay AID1159580 (chemical genetic matrix, 2015).
About 2,000 (36%) of roughly 5,500 compounds were called active. Inconclusive results (about 18%) are left out. The list shows a part of the results. Unmarked numbers belong to inactive results. Cut-off read from the data, not from the text of the source: active = normalized growth mostly below about 0.91 (no sharp cut-off); inconclusive = no clear call, values can overlap the other calls; inactive = mostly above about 0.92.

Assay: chemical genetic growth profiling, strain panel (AID 1159580);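 note: tested at 20 µM; growth read once vehicle control cultures reached saturation at 30 °C; 1 = growth at the plate median or of vehicle wells; lower values mean less growth of the strain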
Conditions: S. cerevisiae deletion strains, growth OD

COc1cc(NS(C)(=O)=O)ccc1Cc1c2ccccc2nc2ccccc12
normalized growth (locus YAL021C, strain ccr4, active compounds read low): 0.785 (active) | normalized growth (locus YAL026C, strain drs2, active compounds read low): 1 | normalized growth (locus YAL030W, strain snc1, active compounds read low): 0.971 | normalized growth (locus YBL061C, strain skt5, active compounds read low): 1.01 | normalized growth (locus YBR009C, strain hhf1, active compounds read low): 0.828 (active) | normalized growth (locus YBR023C, strain chs3, active compounds read low): 0.988 | normalized growth (locus YBR171W, strain sec66, active compounds read low): 1.02 | normalized growth (locus YBR231C, strain swc5, active compounds read low): 0.969 | normalized growth (locus YBR279W, strain paf1, active compounds read low): 0.988 | normalized growth (locus YCL011C, strain gbp2, active compounds read low): 0.939 | normalized growth (locus YCL016C, strain dcc1, active compounds read low): 0.476 (active) | normalized growth (locus YCL061C, strain MRC1, active compounds read low): 0.867 (active) | normalized growth (locus YCL069W, strain vba3, active compounds read low): 1 | normalized growth (locus YCR088W, strain abp1, active compounds read low): 0.986 | normalized growth (locus YDL005C, strain med2, active compounds read low): 0.681 (active) | normalized growth (locus YDL040C, strain nat1, active compounds read low): 0.994 | normalized growth (locus YDR001C, strain nth1, active compounds read low): 0.999 | normalized growth (locus YDR069C, strain doa4, active compounds read low): 0.842 (active) | normalized growth (locus YDR137W, strain rgp1, active compounds read low): 1.1 | normalized growth (locus YDR159W, strain sac3, active compounds read low): 0.947 | normalized growth (locus YDR195W, strain ref2): 1.05 | normalized growth (locus YDR297W, strain sur2, active compounds read low): 0.96 | normalized growth (locus YDR334W, strain swr1, active compounds read low): 1.01 | normalized growth (locus YDR335W, strain msn5, active compounds read low): 0.993 | normalized growth (locus YDR392W, strain spt3, active compounds read low): 0.795 | normalized growth (locus YEL003W, strain gim4, active compounds read low): 0.966 | normalized growth (locus YEL037C, strain rad23, active compounds read low): 0.979 | normalized growth (locus YEL061C, strain CIN8 (second series), active compounds read low): 0.982 | normalized growth (locus YER015W, strain faa2, active compounds read low): 0.986 | normalized growth (locus YER016W, strain bim1, active compounds read low): 0.909 (active) | normalized growth (locus YER111C, strain swi4, active compounds read low): 1.01 | normalized growth (locus YER155C, strain BEM2 (second series), active compounds read low): 0.885 | normalized growth (locus YFR010W, strain ubp6, active compounds read low): 0.877 (active) | normalized growth (locus YGL167C, strain pmr1, active compounds read low): 1 | normalized growth (locus YGL173C, strain kem1, active compounds read low): 0.991 | normalized growth (locus YGL227W, strain vid30, active compounds read low): 0.994 | normalized growth (locus YGL240W, strain doc1, active compounds read low): 0.892 | normalized growth (locus YGL253W, strain hxk2, active compounds read low): 0.996 | normalized growth (locus YHR013C, strain ard1, active compounds read low): 0.874 | normalized growth (locus YHR027C, strain rpn1, active compounds read low): 0.978 | normalized growth (locus YHR030C, strain SLT2, active compounds read low): 0.974 | normalized growth (locus YHR079C, strain IRE1, active compounds read low): 0.946 | normalized growth (locus YHR142W, strain chs7, active compounds read low): 0.964 | normalized growth (locus YJL092W, strain hpr5, active compounds read low): 0.712 (active) | normalized growth (locus YJL095W, strain BCK1 (second series), active compounds read low): 0.986 | normalized growth (locus YJL095W, strain BCK1, active compounds read low): 1 | normalized growth (locus YJL115W, strain asf1, active compounds read low): 0.341 (active) | normalized growth (locus YJL129C, strain trk1, active compounds read low): 0.933 | normalized growth (locus YJL154C, strain vps35, active compounds read low): 0.998 | normalized growth (locus YJL164C, strain tpk1, active compounds read low): 0.918 | normalized growth (locus YJL166W, strain qcr8, active compounds read low): 0.945 | normalized growth (locus YJR066W, strain TOR1, active compounds read low): 0.919 | normalized growth (locus YKL160W, strain elf1, active compounds read low): 0.985 | normalized growth (locus YKR026C, strain gcn3, active compounds read low): 0.998 | normalized growth (locus YKR091W, strain srl3, active compounds read low): 1 | normalized growth (locus YLL001W, strain dnm1, active compounds read low): 0.936 | normalized growth (locus YLL026W, active compounds read low): 0.977 | normalized growth (locus YLL041C, strain sdh2, active compounds read low): 0.99 | normalized growth (locus YLR027C, strain aat2, active compounds read low): 0.916 (active) | normalized growth (locus YLR113W, strain HOG1, active compounds read low): 0.971 | normalized growth (locus YLR221C, strain rsa3, active compounds read low): 0.899 (active) | normalized growth (locus YLR258W, strain gsy2, active compounds read low): 0.969 | normalized growth (locus YLR262C, strain YPT6 (second series), active compounds read low): 1 | normalized growth (locus YLR320W, strain mms22, active compounds read low): 0.208 (active) | normalized growth (locus YLR342W, strain FKS1, active compounds read low): 0.927 | normalized growth (locus YLR357W, strain rsc2, active compounds read low): 0.987 | normalized growth (locus YLR370C, strain arc18, active compounds read low): 0.923 | normalized growth (locus YLR384C, strain iki3, active compounds read low): 0.994 | normalized growth (locus YML120C, strain ndi1, active compounds read low): 0.956 | normalized growth (locus YMR058W, strain fet3, active compounds read low): 0.949 | normalized growth (locus YMR125W, strain sto1, active compounds read low): 0.98 | normalized growth (locus YMR129W, active compounds read low): 0.984 | normalized growth (locus YMR205C, strain PFK2, active compounds read low): 0.947 | normalized growth (locus YMR231W, strain pep5, active compounds read low): 1 | normalized growth (locus YNL071W, strain lat1, active compounds read low): 0.987 | normalized growth (locus YNL183C, strain NPR1, active compounds read low): 0.952 | normalized growth (locus YNL209W, strain ssb2, active compounds read low): 0.986 | normalized growth (locus YNL248C, strain rpa49, active compounds read low): 0.945 | normalized growth (locus YNL322C, strain KRE1 (second series), active compounds read low): 0.822 (active) | normalized growth (locus YNR049C, strain mso1, active compounds read low): 0.989 | normalized growth (locus YOR001W, strain rrp6, active compounds read low): 0.915 | normalized growth (locus YOR070C, strain gyp1, active compounds read low): 0.984 | normalized growth (locus YOR080W, strain dia2, active compounds read low): 0.494 (active) | normalized growth (locus YOR083W, strain WHI5, active compounds read low): 0.934 | normalized growth (locus YOR106W, strain vam3, active compounds read low): 0.926 | normalized growth (locus YOR231W, strain MKK1, active compounds read low): 1.01 | normalized growth (locus YOR265W, strain rbl2, active compounds read low): 0.985 | normalized growth (locus YOR270C, strain vph1, active compounds read low): 0.935 | normalized growth (locus YOR290C, strain snf2, active compounds read low): 0.823 (active) | normalized growth (locus YPL051W, strain arl3, active compounds read low): 0.992 | normalized growth (locus YPL078C, strain atp4, active compounds read low): 1.02 | normalized growth (locus YPL106C, strain sse1, active compounds read low): 1.02 | normalized growth (locus YPL240C, strain hsp82, active compounds read low): 0.991 | normalized growth (locus YPL256C, strain CLN2, active compounds read low): 0.944
